For 30 sequences, median seed-adjusted z-score results are on record in PubChem BioAssay AID1347426 (Functional Genomics Laboratory (NCATS/FGL), 2020).

About 1,400 (4.5%) of roughly 31,000 sequences were called active. Only a selection was taken, and actives are over-represented in it overall. Unmarked numbers belong to inactive results.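 Rule for the calls: active = median seed-adjusted z-score above 1 or below -1; inactive = the rest.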

The test can be described thus: Novel Modifiers of Survival Motor Neuron (SMN) Protein: Gene Identification via Genome-wide siRNA Screen.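 Note: luminescence tracks full-length SMN protein made from the SMN2 reporter.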 To be noted: HEK293T SMN2-luciferase reporter, siRNA knockdown, 72 h; actives lie on both sides. Put shortly:
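Genome-wide siRNA screen (10418 genes, 3 siRNAs each, 1 pmol per well) by reverse transfection in HEK293T cells stably carrying an SMN2-luciferase reporter; luminescence after 72 hours, normalized to negative-control siRNA, log10-transformed, MAD-scored.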
For orientation: In a reporter assay the amount or activity of a reporter protein is the signal.
As for UCACCACCGUGUCUAAGAATT against MPO, the median seed-adjusted z-score is -0.223.

With GCCUAGAAGUGGAACGUGUTT against IFT57, the median seed-adjusted z-score is -1.1 (active). The result for GGAAAUCCUUCAUAUACAATT against ZNF549 reads 0.0114. The result for GUACAAGAGAUAAUGCAAATT against TFPI reads -0.0076; that for AGACCGACGUGAAAGAGGATT against HAND2, 0.0864. The result for CCUUCUCAACAUAGGAUAATT against ZNF257 reads 0.306; that for CCUUUACAAAUAACGGAUATT against NHLRC2, 0.548. CGAAAGGAGUCUUCACCAATT against PRDX6: the median seed-adjusted z-score is -0.0302. For GCAACAAGACGGAAUUGGATT against SFRS3 the value was 2.74 (active). Take CGCUAAAGCUGCACACUGATT against TRAF3: the median seed-adjusted z-score was 0.731. For GGUGAAUACUUCCGGUACATT against SULT2B1, the median seed-adjusted z-score is 0. For CCAAUACACUAGCAGUUAATT against TCP1 the value was -1.02 (active); for AAGAAGAAGUGGACACUGATT against FGFRL1, -0.111; for GAUAUAUCCGAAACCAGUATT against PDGFD, 0.366. The result for CUCUCAGACAAGCUACUGATT against CCL27 reads 0.

For UCAUAAUUAUCUCACCAGATT against MEOX2, the median seed-adjusted z-score was 1.36 (active). For GAAGCGACUGUUUUAGAAATT against EIF4E3 the value was 0. With GAAUCGGCGAUGUACUAGATT against NT5C3, the median seed-adjusted z-score was -0.456. For AGAUAAGCAUGGUGCCCAATT against BPI the value was 0; for GGAACAGGCUAUCAGAACATT against TTC8, 0; for GCCUUCCACGCUUUCCUGATT against RGS16, 0.

Take GUGACCUUGUCAUUCCGUATT against RGS5: the median seed-adjusted z-score was 0. For GAUUACCCUUAGAUCAUAUTT against NARG1 the value was -1.02 (active). For GAAUCACCAUUUAAGUGCATT against PDE1C the value was 0.157. For GCCUGAAUGCAGCCCAGUUTT against SP2 the value was -0.617; for GGAAACUCUGUUUACGUUATT against BTAF1, -1.19 (active). Turning to GGUUGUUGGUUGGACUGUUTT against GDE1, the median seed-adjusted z-score was -0.256. For CGAUCACUUCCUACAGUCUTT against RGR the value was 0.217. The result for GGAAAGGUCUAGAUCAGGATT against SEL1L2 reads -0.342; that for GGAUGAAAAAUACCGGUGUTT against UGT8, 0.
